Reference: PubChem BioAssay AID1259313 (Sanford-Burnham Center for Chemical Genomics, 2017)
In all, about 340,000 compounds went through this assay and about 8,500 (2.5%) were called active. The list comes from a sample in which actives are over-represented; it also holds similar structures and randomly drawn compounds. Values without a mark were called inactive.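 How the source made its calls: active means melting temperature shift of at least 10% of the positive control shift, at one fixed dose; inactive means the rest.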

System: Glutamate receptor ionotropic, NMDA 3A (GRIN3A) ligand-binding domain
Assay: NR3A LBD thermal stabilization by compounds – biophysical, differential scanning fluorimetry, uHTS, primary screen (AID 1259313)
Settings: at 25 µM, hits give high values, 0% = protein alone, 100% = glycine-bound protein

SMILES	Tm shift relative to glycine control
CC(=O)c1ccc(OCCCC(=O)Nc2ccc(C)c(S(=O)(=O)N3CCOCC3)c2)cc1	1.04%
CCCNC(=O)c1ccccc1NC(=O)CSCc1ccc(OC)cc1	12.7% (active)
COc1ccccc1CNC(=O)C1CCN(S(=O)(=O)c2ccc3c(c2)OCCO3)CC1	6.45%
S=C1NC(c2ccccc2)=NCN1c1ccc(Br)cc1	-1.51%
Cc1cc(C)cc(OCC(=O)NNC(=O)c2cc3ccccc3oc2=O)c1	2.22%
COC(=O)c1cc(NC(=O)c2cc(C(C)(C)C)nn2Cc2cccc(C)c2)ccc1N1CCOCC1	-0.21%
Oc1ccc(/C=N/N(Cc2ccccc2)c2ccccc2)cc1	8.8%
CCC(=O)Nc1ccc2nn(-c3ccc(F)cc3)nc2c1	-10.1%
COc1cc(NC(=O)CCNC(=O)Cn2ccc3ccccc3c2=O)cc(OC)c1OC	1.09%
COc1cc(/C=N/Nc2nc3ccccc3s2)ccc1O	20.7% (active)
CC(=O)N1CCN(CC(C)(C)NS(=O)(=O)c2ccc(C)cc2)CC1	1.96%
O=c1[nH]c2cccnc2n(CCNc2ncc(C(F)(F)F)cc2Cl)c1=O	-2.11%
CC(C)(C)C(=O)Nc1ccc(C(=O)N/N=C/c2ccccc2OC(=O)c2ccc(Cl)cc2Cl)cc1	2.16%
Cc1cc(/C=N/n2cnnc2)c(C)n1-c1ccc2ncccc2c1	-0.4%
COc1ccc(CN2CN(C(C)C)CSC2=S)cc1	1.51%
N#CC1=C(N)Oc2cc(O)ccc2C1C1CCCCC1 (centres undefined)	12% (active)
COC(=O)c1sc(N)c(C(=O)OC)c1COC(=O)CNS(=O)(=O)c1ccc(C)cc1	13.2% (active)
CC(C)c1ccc(S(=O)(=O)N2CCN(C(C)C(=O)NC3CCCC3)CC2)cc1 (centres undefined)	-0.92%
CSc1ncccc1C(=O)Nc1ccc(C)cn1	0.09%
NS(=O)(=O)c1ccc(CCNC(=O)CCCn2c(SCC(=O)N3CCCC3)nc3ccsc3c2=O)cc1	-0.96%

SMILES	Tm shift relative to glycine control
CCOc1ccc(Cn2nnc(C(=O)Nc3ccc(OC)cc3OC)c2N)cc1	2.21%
Cc1ccc(-n2nc(C)c(/C=N/NC(=O)c3cccs3)c2Cl)cc1	-1.88%
CCCCn1c(N)c(N(CC(C)C)C(=O)CN(C)S(=O)(=O)c2ccc(F)cc2)c(=O)[nH]c1=O	-1.73%
Cc1ccc(-c2cc(C(=O)NN)n[nH]2)o1	-1.08%
Cc1ccc(-c2csc(NCCc3nc4cc(Cl)c(Cl)cc4n3CCOCCO)n2)cc1	-1.81%
COc1ccc2ccccc2c1CNc1nnnn1C	0.15%
CC(Sc1nc2cc(Cl)ccc2s1)C(=O)Nc1ccc2c(c1)OCO2 (centres undefined)	17.5% (active)
O=C(NC(Cc1c[nH]c2ccccc12)C(=O)O)/C(=C/c1ccco1)NC(=O)c1ccccc1 (centres undefined)	5.13%
Cc1ccc(C)c(S(=O)(=O)N2CCN(CC(=O)Nc3ccc([N+](=O)[O-])cc3)CC2)c1	-7.08%
Nc1cccc(S(=O)(=O)Nc2ccc(SC(F)F)cc2)c1	-8.52%
O=C(CCC(=O)N1CCN(S(=O)(=O)c2ccc(Cl)cc2)CC1)NCc1cccc(C(F)(F)F)c1	-1.09%
Cc1cc(C)c(-c2csc(NC(=O)CCCc3nc4ccccc4c(=O)[nH]3)n2)c(C)c1	-5.38%
Cc1n[nH]c(=O)c2c(NC(=O)COC(=O)c3ncc(Cl)c(Cl)c3Cl)oc(C)c12	4.91%
Cc1cccc(N=Nc2c(O)[nH]c3ccc(F)cc23)c1	10.2% (active)
C[C@@H]1NC(=O)c2cc([N+](=O)[O-])cc(F)c2NCCC[C@@H](C(N)=O)NC(=O)[C@H](CC(N)=O)NC1=O	1.79%
Cc1cccc(C(=O)Nc2ccc3c(c2)C(=O)N(CC(C)C)C3=O)c1	0.17%
COC(=O)c1ccc(NC(=O)C(C)N2C(=O)c3ccccc3C2=O)cc1 (centres undefined)	-0.85%
COc1cc(C#Cc2ccc3cc(CCCO)oc(=O)c3c2)cc(OC)c1	-0.81%
O=C(NCCS(=O)(=O)N1CCN(c2ccccc2F)CC1)c1ccc(Br)o1	121% (active)
Cc1c(CC(=O)NCCCCCC(=O)O)c(=O)oc2cc3occ(-c4ccccc4)c3cc12	-0.98%

SMILES	Tm shift relative to glycine control
COc1ccc2[nH]cc(/C=C(/C#N)S(=O)(=O)c3ccccc3)c2c1	13.2% (active)
COC(=O)C1C(=O)NCC1c1ccc(OC)cc1 (centres undefined)	-0.83%
Nc1cc2c(cc1Br)-c1ccc(F)cc1C2=O	-2.14%
COc1cc(OC)c(C(=O)NNC(=O)c2ccc(NS(=O)(=O)c3cccs3)cc2)cc1OC	0.08%
COc1ccc(C)cc1N(C(=O)Cn1nnc(-c2ccc(C)o2)n1)C(C(=O)NC1CCCC1)c1ccncc1 (centres undefined)	0.19%
CCCCN(CC)C(=S)Nc1ccc2nc3n(c(=O)c2c1)CCCCC3	11% (active)
C=CCOc1c(CNn2cn[nH]c2=S)cccc1OC	1.48%
CN(C)/C=C(/C(=O)c1ccc(Cl)c(Cl)c1)c1nnnn1-c1ccccc1	-0.1%
COC(=O)c1ccc(NC(=O)Nc2ccc(C)cc2)cc1	14.4% (active)
C[C@@H](C(=O)N1CCNCC1)n1cc(CCC(=O)O)nn1	1.39%
COc1cccc(Nc2nc(N)c([N+](=O)[O-])c(NCc3ccco3)n2)c1	-10.5%
CCOC(=O)N1CCN(S(=O)(=O)c2ccc(Br)cc2)CC1	-0.87%
O=C(Nc1ccccc1Cl)/C(Cl)=C(\Cl)S(=O)c1ccccc1 (centres undefined)	11.6% (active)
COc1ccc(CN2CCN(Cc3cn(C)nc3-c3ccccc3)CC2CCO)c(C)c1C (centres undefined)	-3.71%
COc1ccc(/C=C/C(=O)OCC(=O)Nc2cccc(Oc3ccccc3)c2)c(OC)c1	1.79%
C/C(=N/NC(=O)CCc1ccccc1)c1ccco1	13.4% (active)
COc1ccc(C(=O)NCc2nnc(SCC(=O)Nc3cccc(OC)c3)o2)cc1	-1.39%
CN(C)C=NC(=O)c1cccn1-c1ncc(C(F)(F)F)cc1Cl	-1.59%
COc1cc(NS(=O)(=O)c2ccc(NC(=S)NC(=O)c3ccccc3)cc2)nc(OC)n1	-2.53%
